# Results as given in PubChem BioAssay AID2284123 (EPA ToxCast).
# The source made the active and inactive calls. Rule for the calls: active = hit-call score of the fitted dose curve at least 0.9, where 1 is the maximum; inactive = score below 0.9.
# Biological target: human PDE10A2 Phosphodiesterase, PDE10A (gene 10846) (UniProt Q9Y233)
# Test: ERF_FR_ENZ_hPDE10A: Eurofins (ERF) Enzymatic LeadHunter Assay for human PDE10A2 Phosphodiesterase
# Description: ERF_FR_ENZ_hPDE10A is a biochemical, single-readout assay that uses extracted gene-proteins in a cell-free assay. Measurements were taken 0.33 hour after chemical dosing in a 96-well plate. See PDE10A2 Human Phosphodiesterase Enzymatic Assay, Cerep.ERF_FR_ENZ_hPDE10A is an assay component calculated from the ERF_FR_ENZ_hPDE10A assay. It is designed to measure enzyme activity using a type of enzyme reporter as detected by scintillation counting with radiometry technology.Data from the assay component ERF_FR_ENZ_hPDE10A was analyzed at the assay endpoint, ERF_FR_ENZ_hPDE10A, in the positive analysis fitting direction relative to DMSO as the negative control and baseline of activity. Using a type of enzyme reporter, loss-of-signal activity can be used to understand changes in enzymatic activity as they relate to gene PDE10A. To generalize the intended target to other relatable targets, this assay endpoint is annotated to the phosphodiesterase intended target family, where the subfamily is cyclic nucleotide signaling.
# Human cells are incubated for 20 minutes at room temprature with [3H]cAMP + cAMP (0.2uM) as sunstrate and Papaverine as control inhibitor. Test Sample Requirements: Minimum for 1) Screen: 60 ul of 10 mM stock -OR- 1 mg (pre-weighed) for 10 uM final testing. 2) Dose Response: 90 ul of 10 mM stock -OR- 1 mg (pre-weighed) for a top concentration at 10 uM.
# human PDE10A2 Phosphodiesterase, PDE10A (gene 10846), sequence (Q9Y233 whole entry, looked up): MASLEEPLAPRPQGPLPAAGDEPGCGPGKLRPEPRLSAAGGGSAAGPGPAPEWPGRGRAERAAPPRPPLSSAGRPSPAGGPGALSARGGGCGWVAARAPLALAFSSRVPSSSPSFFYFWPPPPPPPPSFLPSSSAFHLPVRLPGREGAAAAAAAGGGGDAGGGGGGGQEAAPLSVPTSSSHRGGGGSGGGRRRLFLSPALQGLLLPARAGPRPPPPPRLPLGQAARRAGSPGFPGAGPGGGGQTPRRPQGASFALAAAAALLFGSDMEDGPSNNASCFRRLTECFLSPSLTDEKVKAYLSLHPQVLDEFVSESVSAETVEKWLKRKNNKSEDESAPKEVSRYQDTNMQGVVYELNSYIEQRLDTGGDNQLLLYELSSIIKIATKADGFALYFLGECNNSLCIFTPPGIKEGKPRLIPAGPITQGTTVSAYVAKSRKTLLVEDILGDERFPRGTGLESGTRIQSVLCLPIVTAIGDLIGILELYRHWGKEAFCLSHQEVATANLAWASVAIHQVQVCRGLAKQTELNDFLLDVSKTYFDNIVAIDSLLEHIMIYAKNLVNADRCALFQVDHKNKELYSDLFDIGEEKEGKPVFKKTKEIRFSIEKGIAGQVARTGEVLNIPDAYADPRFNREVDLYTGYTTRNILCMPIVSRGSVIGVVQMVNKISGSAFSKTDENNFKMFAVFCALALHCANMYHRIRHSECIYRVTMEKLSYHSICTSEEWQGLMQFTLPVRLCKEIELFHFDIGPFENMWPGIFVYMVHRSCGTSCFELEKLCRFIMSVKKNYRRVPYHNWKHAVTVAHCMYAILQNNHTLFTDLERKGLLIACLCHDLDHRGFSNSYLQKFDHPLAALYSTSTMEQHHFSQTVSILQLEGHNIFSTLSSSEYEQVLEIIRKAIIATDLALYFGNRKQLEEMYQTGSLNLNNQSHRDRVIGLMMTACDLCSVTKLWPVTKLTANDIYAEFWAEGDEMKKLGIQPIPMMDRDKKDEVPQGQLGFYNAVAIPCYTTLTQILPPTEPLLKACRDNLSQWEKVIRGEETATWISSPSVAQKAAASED
row,SMILES,AC50
1,O=C(/C=C/c1ccc(O)cc1)CC(=O)/C=C/c1ccc(O)cc1,295 nM (active)
